mHTT-CaM PPI inh – mutant huntingtin-calmodulin interaction inhibitors – biochemical, AlphaScreen, primary screen; AlphaScreen His-mHTT/GST-CaM binding, luminescence; inhibition, % at 15 µM; hit rate 3.6% among 190,000;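 further: 0% = both proteins with DMSO and 100% = one protein alone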
Target sequence (P42858 whole entry, looked up, stated change not applied): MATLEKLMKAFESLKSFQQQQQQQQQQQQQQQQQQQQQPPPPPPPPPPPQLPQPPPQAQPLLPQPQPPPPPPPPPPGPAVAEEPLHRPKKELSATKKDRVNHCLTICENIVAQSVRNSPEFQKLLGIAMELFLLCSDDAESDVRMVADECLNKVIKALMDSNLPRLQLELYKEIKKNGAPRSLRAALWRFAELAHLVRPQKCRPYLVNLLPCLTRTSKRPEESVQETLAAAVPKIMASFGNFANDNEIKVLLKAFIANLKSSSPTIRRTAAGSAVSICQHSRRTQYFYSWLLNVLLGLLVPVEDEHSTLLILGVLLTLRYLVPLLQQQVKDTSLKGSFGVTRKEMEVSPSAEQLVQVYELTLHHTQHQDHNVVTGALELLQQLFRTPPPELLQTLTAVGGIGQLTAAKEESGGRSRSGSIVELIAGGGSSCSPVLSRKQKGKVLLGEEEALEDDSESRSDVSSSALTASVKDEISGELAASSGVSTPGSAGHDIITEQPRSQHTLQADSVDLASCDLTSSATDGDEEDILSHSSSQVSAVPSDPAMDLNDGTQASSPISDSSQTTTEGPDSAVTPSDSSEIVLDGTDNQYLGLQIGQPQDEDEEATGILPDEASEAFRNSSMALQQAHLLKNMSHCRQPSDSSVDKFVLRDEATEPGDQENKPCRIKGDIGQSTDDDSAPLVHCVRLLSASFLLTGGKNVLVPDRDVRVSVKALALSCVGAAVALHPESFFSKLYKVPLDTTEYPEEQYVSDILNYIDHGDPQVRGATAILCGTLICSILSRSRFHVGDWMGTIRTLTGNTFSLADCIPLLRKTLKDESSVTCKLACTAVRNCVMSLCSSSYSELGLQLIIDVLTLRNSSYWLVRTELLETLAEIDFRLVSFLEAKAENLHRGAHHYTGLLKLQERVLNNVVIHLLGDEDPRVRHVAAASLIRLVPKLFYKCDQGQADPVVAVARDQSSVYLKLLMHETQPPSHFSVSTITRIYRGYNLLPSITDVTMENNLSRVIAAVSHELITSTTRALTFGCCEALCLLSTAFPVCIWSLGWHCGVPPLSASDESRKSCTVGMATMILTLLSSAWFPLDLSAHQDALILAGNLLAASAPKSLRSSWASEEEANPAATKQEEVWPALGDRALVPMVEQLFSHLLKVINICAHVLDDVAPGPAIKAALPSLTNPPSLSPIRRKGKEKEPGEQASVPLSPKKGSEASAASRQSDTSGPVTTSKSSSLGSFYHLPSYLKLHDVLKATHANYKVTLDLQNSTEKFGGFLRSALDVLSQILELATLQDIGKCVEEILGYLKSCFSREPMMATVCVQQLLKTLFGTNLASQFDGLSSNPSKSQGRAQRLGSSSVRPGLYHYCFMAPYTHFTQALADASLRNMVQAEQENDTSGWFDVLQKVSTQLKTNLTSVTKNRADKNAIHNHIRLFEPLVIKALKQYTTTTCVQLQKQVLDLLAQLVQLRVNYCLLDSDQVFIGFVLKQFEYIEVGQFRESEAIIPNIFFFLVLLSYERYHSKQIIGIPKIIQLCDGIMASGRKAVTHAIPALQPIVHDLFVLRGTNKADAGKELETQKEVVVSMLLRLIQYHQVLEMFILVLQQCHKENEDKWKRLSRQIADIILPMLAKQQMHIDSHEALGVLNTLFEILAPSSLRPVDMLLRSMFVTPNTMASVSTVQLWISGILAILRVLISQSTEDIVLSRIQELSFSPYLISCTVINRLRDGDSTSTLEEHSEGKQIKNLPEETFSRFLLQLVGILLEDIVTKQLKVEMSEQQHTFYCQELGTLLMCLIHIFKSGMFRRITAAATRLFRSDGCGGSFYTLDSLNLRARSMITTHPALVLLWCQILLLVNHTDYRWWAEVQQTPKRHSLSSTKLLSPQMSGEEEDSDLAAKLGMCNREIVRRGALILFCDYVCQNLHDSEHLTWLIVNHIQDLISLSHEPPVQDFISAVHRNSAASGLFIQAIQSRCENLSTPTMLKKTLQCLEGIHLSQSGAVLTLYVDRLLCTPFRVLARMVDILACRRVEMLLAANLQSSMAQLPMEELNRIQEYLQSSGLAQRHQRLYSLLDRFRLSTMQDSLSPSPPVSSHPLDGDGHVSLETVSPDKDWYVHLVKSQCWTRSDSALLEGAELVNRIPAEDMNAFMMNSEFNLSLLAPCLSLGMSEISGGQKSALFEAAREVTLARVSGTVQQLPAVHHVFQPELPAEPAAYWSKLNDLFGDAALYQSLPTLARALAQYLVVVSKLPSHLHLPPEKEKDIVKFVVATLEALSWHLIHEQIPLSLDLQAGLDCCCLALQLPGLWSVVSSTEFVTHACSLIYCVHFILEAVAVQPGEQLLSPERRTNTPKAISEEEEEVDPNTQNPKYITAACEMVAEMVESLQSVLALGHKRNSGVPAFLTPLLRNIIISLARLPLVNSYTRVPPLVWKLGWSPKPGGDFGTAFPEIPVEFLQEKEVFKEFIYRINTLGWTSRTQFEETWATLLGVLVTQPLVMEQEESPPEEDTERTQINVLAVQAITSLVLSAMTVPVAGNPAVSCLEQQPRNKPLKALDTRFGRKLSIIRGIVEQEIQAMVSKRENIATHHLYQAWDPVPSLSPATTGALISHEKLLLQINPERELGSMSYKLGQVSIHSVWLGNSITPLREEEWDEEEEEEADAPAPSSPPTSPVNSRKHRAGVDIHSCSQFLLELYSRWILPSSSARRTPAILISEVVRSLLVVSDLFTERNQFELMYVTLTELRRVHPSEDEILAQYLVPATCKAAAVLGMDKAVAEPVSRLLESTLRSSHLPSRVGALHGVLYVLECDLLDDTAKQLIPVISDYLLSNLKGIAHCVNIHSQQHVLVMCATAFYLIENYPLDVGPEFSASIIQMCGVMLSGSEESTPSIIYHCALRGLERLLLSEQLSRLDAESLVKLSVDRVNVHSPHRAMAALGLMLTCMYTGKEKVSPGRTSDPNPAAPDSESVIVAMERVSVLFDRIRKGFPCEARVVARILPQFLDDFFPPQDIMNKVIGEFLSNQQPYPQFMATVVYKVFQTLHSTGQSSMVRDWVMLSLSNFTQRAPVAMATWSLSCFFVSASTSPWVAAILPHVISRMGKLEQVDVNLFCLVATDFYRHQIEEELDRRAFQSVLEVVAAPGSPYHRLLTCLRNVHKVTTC
Pf apPOL inh – Pf-apPOL inhibitors, biochemical, fluorescence. Plasmodium falciparum apicoplast DNA polymerase (apPOL). AID 1794808, 2022. hit rate 0.25% among 210,000. inhibition, % at 10 µM. Recombinant Pf-apPOL, molecular beacon fluorescence, 1.5 h
An asterisk follows results filed as active; ! = not active in a repeat. Only some compounds are listed: those with a hit (about 3.5% of all), similar ones and a draw of the others. No stated cut-off is given here; in the data, active means inhibition above about 50%; inactive means the rest.

`Cc1cccc(Nc2nc(-c3c(C)nc4ncccn34)cs2)c1` gave mHTT-CaM PPI inh 77* and Pf apPOL inh -6.
Screening CN(CC(O)COCc1ccccc1)C1CCCCC1 (stereo not drawn) returned mHTT-CaM PPI inh -4 and Pf apPOL inh -4.
Cc1ccc2nc(N3CCC(C(=O)NCCc4ccc(Cl)cc4)CC3)[nH]c2c1 was read as mHTT-CaM PPI inh 9 and Pf apPOL inh -9.
For CCc1ccccc1N(C)C(=O)c1noc2c1CCCC2 the results were mHTT-CaM PPI inh 11 and Pf apPOL inh -2.
Screening CN(C)CCCN1c2ccccc2Sc2ccc(Cl)cc21 returned Pf apPOL inh 10.
COc1ccc(C2C3=C(CCCC3=O)NC3=C2C(=O)c2ccccc23)cc1 (stereo not drawn) was read as mHTT-CaM PPI inh 61* and Pf apPOL inh -2.
O=C(O)C1Nc2c(Cl)cc(Cl)c(Cl)c2C2C=CCC12 (stereo not drawn) was read as mHTT-CaM PPI inh 96*.
Screening Cc1ccc(N2COc3cc4c(cc3C2)OCO4)cc1Cl returned mHTT-CaM PPI inh 18 and Pf apPOL inh -1.
For CC1(C)C(C=C(Cl)Cl)C1C(=O)Nc1sc2c(c1C#N)CCCC2 (stereo not drawn) the results were mHTT-CaM PPI inh -2 and Pf apPOL inh 92*.
`O=C(CCS(=O)(=O)c1ccc(Br)cc1)Nc1ccc(Cl)cn1` gave mHTT-CaM PPI inh 2 and Pf apPOL inh -6.
Screening COc1ccc(C(=O)NC(Nc2cccc(C(F)(F)F)c2)C(Cl)(Cl)Cl)cc1 (stereo not drawn) returned mHTT-CaM PPI inh 6 and Pf apPOL inh -1.
For CC1CCCCN1C(=O)CN1C(=O)/C(=C/c2ccc(C(F)(F)F)cc2)Sc2ccccc21 (stereo not drawn) the results were mHTT-CaM PPI inh -17 and Pf apPOL inh -23.
For COc1cc(/C=C(\C#N)c2nc3ncc(Br)cc3[nH]2)ccc1O the results were mHTT-CaM PPI inh 55* and Pf apPOL inh -7.
For Cn1c(NC(=O)c2ccc(F)cc2)nc2ccccc21 the results were mHTT-CaM PPI inh 34 and Pf apPOL inh -7.
Cc1sc(NC(=O)c2ccccc2)c(C(=O)NCCCO)c1C was read as mHTT-CaM PPI inh 5 and Pf apPOL inh -9.
`COc1ccc(-n2c(C)cc(CN)c2C)cc1` gave mHTT-CaM PPI inh 64* and Pf apPOL inh -1.
`CC(=O)NC1CCN(c2nc3c(s2)c(C)nn3-c2ccccc2)CC1` gave mHTT-CaM PPI inh 19 and Pf apPOL inh 0.
For COc1ccccc1C(=O)N1CCCN(C2CCN(Cc3ccc(F)cc3)C2=O)CC1 (stereo not drawn) the results were mHTT-CaM PPI inh 15 and Pf apPOL inh -2.
Screening Cc1ccc(OCC(=O)N2CCc3c(c(-c4nc(C)no4)nn3C)C2)cc1 returned mHTT-CaM PPI inh 11 and Pf apPOL inh 0.
`c1ccc(C2=NN3C(C2)c2ccccc2OC32CCCC2)cc1` (stereo not drawn) gave mHTT-CaM PPI inh 51* and Pf apPOL inh 29.
For Cc1ccc(Cl)cc1NC(=O)CC1COc2ccccc2NC1=O (stereo not drawn) the results were mHTT-CaM PPI inh -7 and Pf apPOL inh -1.
`CCN1C(=O)/C(=C2\C=Cc3ccccc3N2CC)SC1=Nc1ccc(OC)cc1` gave mHTT-CaM PPI inh 55* and Pf apPOL inh 1.
Cc1ccnc(Nc2nc(-c3ccc(Cl)cc3)cs2)c1 was read as mHTT-CaM PPI inh 2 and Pf apPOL inh -3.
Screening Cc1oc(C)c2c(=O)cc(-c3ccc4c(c3)OCO4)cc(O)c12 returned mHTT-CaM PPI inh 53* and Pf apPOL inh 6.
COCC(C)NC(=O)c1ccc([N+](=O)[O-])cc1Cl (stereo not drawn) was read as mHTT-CaM PPI inh 1 and Pf apPOL inh 109*.
Fc1cccc(NCc2ccco2)c1 was read as mHTT-CaM PPI inh 14 and Pf apPOL inh 2.
Screening O=C1CSC(c2cn(-c3ccccc3)nc2-c2cccnc2)N1Cc1ccccc1 (stereo not drawn) returned mHTT-CaM PPI inh 28 and Pf apPOL inh -36.
Screening COc1ccc(-c2csc(Nc3cccc(O)c3)n2)cc1 returned mHTT-CaM PPI inh 89* and Pf apPOL inh -5.
`Cc1ccc(OCCCC(=O)NCc2ccccc2)c(C)c1` gave mHTT-CaM PPI inh -10 and Pf apPOL inh -13.
Screening c1ccc(C2CCC(NCCc3c[nH]c4ccccc34)CC2)cc1 (stereo not drawn) returned mHTT-CaM PPI inh 77* and Pf apPOL inh -4.
CC1(C)CC(=O)C2=C(C1)OC(N)=C(C#N)C2c1cc([N+](=O)[O-])cs1 (stereo not drawn) was read as mHTT-CaM PPI inh -3 and Pf apPOL inh -2.
Screening COc1ccc(N2CCN(C(=O)c3cccc([N+](=O)[O-])c3C)CC2)cc1 returned mHTT-CaM PPI inh 4 and Pf apPOL inh -5.
`Fc1ccc2[nH]c3nc4ccccc4nc3c2c1` gave mHTT-CaM PPI inh -1.
Screening CS(=O)(=O)Nc1ccc(Cl)cc1Cl returned mHTT-CaM PPI inh -2.
`Fc1cccc(Cl)c1CN1CCN(Cc2nc3ccccc3[nH]2)CC1` gave mHTT-CaM PPI inh 3 and Pf apPOL inh -7.
Screening O=C(Nc1ccc(C(F)(F)F)cc1)C1CCN(c2nnc3ccccn23)CC1 returned mHTT-CaM PPI inh 4 and Pf apPOL inh -7.
For CC(=O)N1c2ccccc2NC2=C(C(=O)CC(c3ccc(Cl)c(Cl)c3)C2)C1c1cccnc1 (stereo not drawn) the results were mHTT-CaM PPI inh 83* and Pf apPOL inh -7.
For COc1ccc(C2C(C(=O)Nc3ccccn3)c3ccccc3C(=O)N2C)cc1 (stereo not drawn) the results were mHTT-CaM PPI inh -1 and Pf apPOL inh -4.
`CCC(=O)NCCc1csc(C2CCCN(C(=O)c3cc(C)on3)C2)n1` (stereo not drawn) gave mHTT-CaM PPI inh -3 and Pf apPOL inh 0.
CCC(=O)NC(c1cccc([N+](=O)[O-])c1)c1ccc2cccnc2c1O (stereo not drawn) was read as mHTT-CaM PPI inh 100* and Pf apPOL inh -2.
Screening Cc1cc(C)nc(Nc2nc3ccccc3[nH]2)n1 returned mHTT-CaM PPI inh 0 and Pf apPOL inh -1.
Screening Cc1cccc(COC[C@H](Cc2ccccc2)N2CCN(C(=O)c3cccc(Cl)c3)CCC2=O)c1 returned mHTT-CaM PPI inh 98* and Pf apPOL inh -4.
`Cn1cnnc1Sc1ccc([N+](=O)[O-])c2ncccc12` gave mHTT-CaM PPI inh 2 and Pf apPOL inh 5.
`Cn1cnnc1SCC(=O)Nc1ccccc1` gave mHTT-CaM PPI inh 1 and Pf apPOL inh -3.
`Cc1ccc(NC(=O)c2cc(S(=O)(=O)NC3CCCCC3)ccc2F)cc1Cl` gave mHTT-CaM PPI inh 5 and Pf apPOL inh -8.
Screening c1ccc(Nc2nc(N3CCCCC3)nc(N3CCNCC3)n2)cc1 returned mHTT-CaM PPI inh 16 and Pf apPOL inh 0.
Screening Cc1ccc(/C=C/C23NC(=O)CCN2c2ccccc2C3(C)C)cc1 (stereo not drawn) returned mHTT-CaM PPI inh 55* and Pf apPOL inh -4.
Screening Cc1ccnc(NC(c2ccc(N(C)C)cc2)c2ccc3cccnc3c2O)c1 (stereo not drawn) returned mHTT-CaM PPI inh 100* and Pf apPOL inh -20.

Screening data deposited in PubChem by University of Kansas High Throughput Screening Laboratory.
